Test results: PubChem BioAssay (EPA / NIEHS)
Inconclusive results are not listed. The source made the active and inactive calls. How the source made its calls, unless noted: active means hit-call score of the fitted dose curve at least 0.9, where 1 is the maximum; inconclusive means response in the unintended direction; inactive means score below 0.9.

Assays:
[1] = TOX21_p53_BLA_p2_viability: Viability Assessment in the Tox21 HCT-116 p53 Agonism Beta-lactamase Assay, Phase 2 (AID 2283591);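 further: compound exposure lasted 16 h at 37 °C; actives lower the ATP signal meaning cytotoxicity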
How it was run: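 HCT116 p53-bla cells, 4000/well, dosed after 5 h plating (217-fold dilution of DMSO stocks) and incubated 16 h at 37C. Viability taken as cellular ATP by CellTiter-Glo luminescence after 30 min RT; signal loss marks cytotoxicity.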

[2] = target: Cellular tumor antigen p53 (Homo sapiens) (UniProt P04637); test: TOX21_p53_BLA_p2_ratio: Tox21 HCT-116 p53 Agonism Beta-lactamase Assay, Ratio, Phase 2 (AID 2283592)
Chain of Cellular tumor antigen p53 (Homo sapiens) (P04637 whole entry, looked up): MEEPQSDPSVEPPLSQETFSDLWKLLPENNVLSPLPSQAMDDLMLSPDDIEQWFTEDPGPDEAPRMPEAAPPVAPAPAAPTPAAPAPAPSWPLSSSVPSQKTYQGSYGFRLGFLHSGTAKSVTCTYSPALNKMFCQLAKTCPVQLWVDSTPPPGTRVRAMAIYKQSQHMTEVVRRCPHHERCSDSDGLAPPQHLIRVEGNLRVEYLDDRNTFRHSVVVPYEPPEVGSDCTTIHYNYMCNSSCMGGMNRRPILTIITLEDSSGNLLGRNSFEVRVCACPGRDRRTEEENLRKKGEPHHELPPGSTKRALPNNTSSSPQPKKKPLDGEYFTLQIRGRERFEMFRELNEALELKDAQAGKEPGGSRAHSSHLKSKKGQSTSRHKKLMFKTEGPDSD
How it was run: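 Read-out is the blue/green (460/530 nm, 405 nm excitation) ratio after 2 h CCF4-AM loading, fitted as gain versus DMSO. Compounds, pinned at 217-fold dilution from DMSO stocks, stayed 16 h on HCT-116 beta-lactamase reporter cells seeded 5 h earlier.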

[3] = target: Cellular tumor antigen p53 (Homo sapiens) (UniProt P04637); test: TOX21_p53_BLA_p3_ratio: Tox21 HCT-116 p53 Agonism Beta-lactamase Assay, Ratio, Phase 3 (AID 2283596)
How it was run: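 Cells were seeded at 4000/well, rested 5 h at 37C, then dosed with DMSO compound solutions (217-fold dilution) for 16 h. CCF4-AM substrate was loaded for 2 h at room temperature, and the 460/530 nm emission ratio was fitted for gain of signal versus DMSO.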

[4] = target: Cellular tumor antigen p53 (Homo sapiens) (UniProt P04637); test: TOX21_p53_BLA_p5_ratio: Tox21 HCT-116 p53 Agonism Beta-lactamase Assay, Ratio, Phase 5 (AID 2283599)
How it was run: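 HCT-116 p53-bla cells (4000/well) plated 5 h, dosed with compound (217-fold DMSO dilution) for 16 h at 37 C; CCF4-AM substrate 2 h at room temperature. Activity is the 460/530 nm emission ratio (405 nm excitation), fitted in gain-of-signal direction versus DMSO.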

[5] = target: Cellular tumor antigen p53 (Homo sapiens) (UniProt P04637); test: TOX21_p53_BLA_p4_ratio: Tox21 HCT-116 p53 Agonism Beta-lactamase Assay, Ratio, Phase 4 (AID 2283601)
How it was run: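 HCT-116 p53 beta-lactamase reporter cells (4000/well) preincubated 5 h, then compound (217-fold dilution of DMSO stock) for 16 h at 37C. CCF4-AM substrate added 2 h at room temperature; 460/530 nm emission ratio fitted upward versus DMSO.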

[6] = TOX21_p53_BLA_p4_viability: Viability Assessment in the Tox21 HCT-116 p53 Agonism Beta-lactamase Assay, Phase 4 (AID 2283597);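 further: hits lower the luminescence signal meaning cytotoxicity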
How it was run: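 Cytotoxicity as reduced cellular ATP (CellTiter-Glo luminescence, 30 min room temperature), measured in the same wells following the CCF4 FRET p53 reading. Human HCT-116 cells received compounds in DMSO (217-fold dilution) for 16 h.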

[7] = TOX21_p53_BLA_p3_viability: Viability Assessment in the Tox21 HCT-116 p53 Agonism Beta-lactamase Assay, Phase 3 (AID 2283593);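 further: cells exposed to compound for 16 h before reading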
How it was run: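 HCT116 cells, 4000/well, dosed 5 h after plating by pin transfer (217-fold dilution from DMSO stock) and incubated 16 h at 37C, 5% CO2. Viability read as ATP luminescence with CellTiter-Glo after 30 min at room temperature.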

[8] = TOX21_p53_BLA_p5_viability: Viability Assessment in the Tox21 HCT-116 p53 Agonism Beta-lactamase Assay, Phase 5 (AID 2283600)
How it was run: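 Viability came from CellTiter-Glo ATP luminescence, read after 30 min at room temperature. Before this, HCT-116 p53-bla cells (4000/well) had 16 hours of compound exposure at 37C, with DMSO stocks diluted 217-fold on transfer.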

[9] = ACEA_ER_AUC_viability: ACEA Biosciences xCELLigence Real-Time Cell Analysis on Estrogen Receptor Agonism for Viability (AID 2283782);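 further: hit means loss of impedance signal meaning reduced cell growth or viability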
How it was run: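 Read-out: real-time electrical impedance (RT-CES) area under curve, loss of signal taken as reduced viability, normalized to DMSO baseline. T-47D cells, charcoal-stripped serum medium, compounds up to 100 uM final, continuous exposure, 80 h.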

[10] = CCTE_Harrill_HTTr_Viability_MCF7: CCTE's 6-hour Cell Viability Assessment for the High-Throughput Transcriptomics (HTTr) Platform, in MCF-7 cells cultured in DMEM + 10% fetal bovine serum, Harrill Lab (AID 2284010; active means hit-call score of the fitted dose curve at least 0.9, where 1 is the maximum; inactive means score below 0.9)
How it was run: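 Eight-point concentration series, six-hour exposure. Propidium iodide exclusion imaged to assess membrane integrity as a cytotoxicity readout; bidirectional fitting was done with DMSO as negative control and activity baseline.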

[11] = CCTE_Harrill_HTTr_Apoptosis_MCF7: CCTE's 6-hour Apoptosis Assessment for the High-Throughput Transcriptomics (HTTr) Platform, in MCF-7 cells cultured in DMEM + 10% fetal bovine serum, Harrill Lab (AID 2284011; active means hit-call score of the fitted dose curve at least 0.9, where 1 is the maximum; inactive means score below 0.9)
How it was run: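 High-content imaging of CellEvent Caspase 3/7 Green signal follows a six-hour exposure, with eight concentrations per chemical. MCF-7 cells grown in DMEM plus 10% fetal bovine serum; activity fitted in both directions against DMSO.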

[12] = CCTE_Harrill_HTTr_CellCount_MCF7: CCTE's Cell Proliferation Assessment for the High-Throughput Transcriptomics (HTTr) Platform, Harrill Lab (AID 2284012);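 further: count of Hoechst-stained nuclei per well by high-content imaging in MCF-7 cells; cells exposed to compound for six hours; intended direction is loss of nuclei count meaning fewer cells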
How it was run: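 For this full-screen endpoint, MCF-7 cultures received eight compound dilutions for six hours. Well nuclei counts from Hoechst imaging were analyzed relative to DMSO.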

Question: Which results are given for `CC(Cc1ccccc1)NCCn1cnc2c1c(=O)n(C)c(=O)n2C` (configuration not stated)?
Answer: outcome [1]: inactive; outcome [2]: inactive; outcome [3]: inactive; outcome [4]: inactive; outcome [5]: inactive

Question: For `COc1ccc2c(C(=O)c3ccc(Cl)cc3)c(C)n(CC(=O)O)c2c1`, which outcome [1] is on record?
Answer: Its outcome is “inactive”.

Question: And the outcome [2]?
Answer: The outcome was “inactive”.

Question: And the outcome [6]?
Answer: The outcome was “inactive”.

Question: What about the outcome [4] of the same molecule?
Answer: The outcome was “inactive”.

Question: What about the outcome [5] of the same molecule?
Answer: The outcome was “inactive”.

Question: What does the source list for `O=[N+]([O-])c1ccc(CBr)cc1`?
Answer: outcome [1]: inactive; outcome [7]: inactive; AC50 [3]: 94.3 µM (active); outcome [6]: inactive

Question: With `CCCN(CC1CC1)c1c([N+](=O)[O-])cc(C(F)(F)F)cc1[N+](=O)[O-]` as the molecule, how does the outcome [1] read?
Answer: The outcome was “inactive”.

Question: And the outcome [7]?
Answer: Its outcome is “inactive”.

Question: And the outcome [3]?
Answer: The outcome was “inactive”.

Question: What about the outcome [6] of the same molecule?
Answer: Its outcome is “inactive”.

Question: And the outcome [4]?
Answer: The outcome was “inactive”.

Question: And the outcome [8]?
Answer: Its outcome is “inactive”.

Question: What about the AC50 [9] of the same molecule?
Answer: Its AC50 is 25.4 µM (active).

Question: What about the outcome [10] of the same molecule?
Answer: Its outcome is “inactive”.

Question: What about the outcome [11] of the same molecule?
Answer: Its outcome is “inactive”.

Question: Which outcome [1] does the source give for `ClCc1ccccc1` here?
Answer: The outcome was “inactive”.

Question: And the outcome [7]?
Answer: Its outcome is “inactive”.

Question: What about the outcome [3] of the same molecule?
Answer: Its outcome is “inactive”.

Question: And the outcome [6]?
Answer: The outcome was “inactive”.

Question: And the outcome [4]?
Answer: The outcome was “inactive”.

Question: What about the outcome [8] of the same molecule?
Answer: Its outcome is “inactive”.

Question: What does the source list for `C[C@@H]1[C@@H]2Cc3ccc(O)cc3[C@@]1(C)CCN2CC1CC1`?
Answer: outcome [1]: inactive; outcome [2]: inactive; outcome [8]: inactive; outcome [5]: inactive

Question: With `O=[N+]([O-])CCO` as the molecule, how does the outcome [1] read?
Answer: Its outcome is “inactive”.

Question: What about the outcome [2] of the same molecule?
Answer: The outcome was “inactive”.

Question: And the outcome [6]?
Answer: Its outcome is “inactive”.

Question: And the outcome [8]?
Answer: The outcome was “inactive”.

Question: And the outcome [5]?
Answer: The outcome was “inactive”.

Question: Which results are given for `CC(C)[N+](C)(CCC(C(N)=O)(c1ccccc1)c1ccccc1)C(C)C`?
Answer: outcome [1]: inactive; outcome [2]: inactive; outcome [4]: inactive; outcome [8]: inactive; outcome [5]: inactive

Question: Which outcome [1] does the source give for `CCC1(c2ccccc2)C(=O)NC(=O)N(C(=O)c2ccccc2)C1=O` (configuration not stated) here?
Answer: Its outcome is “inactive”.

Question: And the outcome [7]?
Answer: The outcome was “inactive”.

Question: What about the outcome [3] of the same molecule?
Answer: Its outcome is “inactive”.

Question: What about the outcome [6] of the same molecule?
Answer: The outcome was “inactive”.

Question: And the outcome [4]?
Answer: Its outcome is “inactive”.

Question: What about the outcome [8] of the same molecule?
Answer: Its outcome is “inactive”.

Question: What about the outcome [5] of the same molecule?
Answer: The outcome was “inactive”.

Question: Which outcome [1] does the source give for `CC(C)C[C@H]1C(=O)N2CCC[C@H]2[C@]2(O)O[C@](NC(=O)[C@@H]3C[C@@H]4c5cccc6[nH]cc(c56)C[C@H]4N(C)C3)(C(C)C)C(=O)N12` here?
Answer: The outcome was “inactive”.

Question: And the outcome [7]?
Answer: Its outcome is “inactive”.

Question: And the outcome [3]?
Answer: Its outcome is “inactive”.

Question: And the outcome [6]?
Answer: Its outcome is “inactive”.

Question: What about the outcome [4] of the same molecule?
Answer: The outcome was “inactive”.

Question: What about the outcome [8] of the same molecule?
Answer: Its outcome is “inactive”.

Question: What about the outcome [5] of the same molecule?
Answer: The outcome was “inactive”.

Question: Which results are given for `O=C(O)c1ccccc1C(=O)Nc1cccc2ccccc12`?
Answer: outcome [1]: inactive; outcome [2]: inactive; outcome [6]: inactive; outcome [4]: inactive; outcome [8]: inactive; AC50 [5]: 70.1 µM (active); AC50 [10]: 53.8 µM (active); outcome [11]: inactive; outcome [12]: inactive

Question: Which outcome [1] does the source give for `C=CC(=O)OCC(C)C` here?
Answer: Its outcome is “inactive”.

Question: And the outcome [2]?
Answer: The outcome was “inactive”.

Question: And the outcome [4]?
Answer: The outcome was “inactive”.

Question: And the outcome [8]?
Answer: Its outcome is “inactive”.

Question: What about the outcome [5] of the same molecule?
Answer: The outcome was “inactive”.

Question: Which results are given for `NCCOS(=O)(=O)O`?
Answer: outcome [1]: inactive; outcome [2]: inactive; outcome [4]: inactive; outcome [8]: inactive; outcome [5]: inactive

Question: Which results are given for `C[C@H]1CC[C@]2(NC1)O[C@H]1C[C@H]3[C@@H]4CC[C@H]5C[C@@H](O)CC[C@]5(C)[C@H]4CC[C@]3(C)[C@H]1[C@@H]2C`?
Answer: outcome [1]: inactive; outcome [7]: inactive; outcome [3]: inactive; outcome [6]: inactive; outcome [4]: inactive; outcome [8]: inactive

Question: With `CC(=O)C(Cl)(Cl)Cl` as the molecule, how does the outcome [1] read?
Answer: Its outcome is “inactive”.

Question: What about the outcome [7] of the same molecule?
Answer: Its outcome is “inactive”.

Question: What about the AC50 [3] of the same molecule?
Answer: Its AC50 is 0.778 µM (active).

Question: What about the outcome [6] of the same molecule?
Answer: Its outcome is “inactive”.

Question: And the AC50 [4]?
Answer: Its AC50 is 1.52 µM (active).
